Screening results deposited in PubChem BioAssay by several laboratories.
Beta2AR agonist = activates human beta-2 adrenergic receptor causing internalization | P07550 | response, % (concentration not given with the values) | hit rate 0.43% among 340,000 | Am2.2-beta2AR cells, FAP receptor internalization, flow cytometry;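 active = response above a set limit, near 3 SD of response in nonfluorescent compounds, cut at about 42% in these data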
m5-HT2A agonist = activates the mouse 5-HT2A serotonin receptor. CHO-K1 mHTR2A beta-arrestin complementation, luminescence; percent of 30 µM serotonin response. hit rate 0.66% among 360,000. AID 624169. P35363. activation, % at 7.6 µM;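 active = activation above a run cutoff, the mean activation of all tested compounds plus 3 SD, cut at about 14% in these data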
NTR1 ag = NTR1 (human) agonism | P30989 | hit rate 0.17% among 330,000 | NTR1-U2OS beta-arrestin-GFP spot imaging, agonist mode | activation, % at 20 µM | AID 493036;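 active = activation at or above 40% of the spot to cytoplasm intensity ratio, with at least 20 cells analyzed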
Target sequence (P30989 whole entry, looked up): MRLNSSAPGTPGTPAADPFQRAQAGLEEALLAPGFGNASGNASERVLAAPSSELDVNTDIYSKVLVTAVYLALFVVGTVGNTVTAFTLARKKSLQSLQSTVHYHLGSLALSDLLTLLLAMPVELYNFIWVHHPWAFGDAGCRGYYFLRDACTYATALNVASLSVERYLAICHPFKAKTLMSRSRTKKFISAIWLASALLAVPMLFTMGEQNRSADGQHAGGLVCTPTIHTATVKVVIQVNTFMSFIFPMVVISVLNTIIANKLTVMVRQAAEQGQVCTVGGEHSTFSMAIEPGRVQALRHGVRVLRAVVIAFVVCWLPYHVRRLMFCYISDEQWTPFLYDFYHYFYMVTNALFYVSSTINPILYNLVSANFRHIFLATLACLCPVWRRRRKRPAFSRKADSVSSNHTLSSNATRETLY
Exocytosis inh = blocks lytic granule exocytosis; hit rate 0.66% among 360,000; inhibition, % at 10 µM; TALL-104 LAMP-1 surface exposure, flow cytometry; cells stimulated with thapsigargin and PMA;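 active = inhibition above about 55%, limit read from the data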
ABHD5 PLIN5 PPI = blocks binding of human ABHD5 to perilipin-5. Q00G26+Q8WTS1. Split G. princeps luciferase complementation, luminescence, 4 h. inhibition, % at 4 µM. hit rate 0.78% among 360,000;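 active = inhibition above the mean inhibition across every tested compound plus 3 SD, cut at about 22% in these data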
NTR1 ag conf = NTR1 (human) agonism, confirmed. activation, % at 20 µM. NTR1-U2OS beta-arrestin-GFP translocation imaging. shares compounds with NTR1 ag. hit rate 38% among 480;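 active = mean activation at 20 µM of at least 40%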
Hits are given with their value; . = inactive; / = no result given. Shown are actives, neighbours in structure and some others; about 2.3% of the full set was active somewhere.

SMILES	Beta2AR agonist	m5-HT2A agonist	NTR1 ag	Exocytosis inh	ABHD5 PLIN5 PPI	NTR1 ag conf
COc1ccc(N(CC(=O)Nc2ccc(C)c(C)c2)S(=O)(=O)c2c(C)noc2C)cc1	.	.	.	.	.	/
C[C@H](NC(=O)c1[nH]cnc1C(=O)Nc1ccc(Cl)cc1)C(=O)OC(C)(C)C	.	.	41	.	.	.
O=C(Nc1cc(Cl)ccc1N1CCCC1)C1=NN(c2ccccc2)C(=O)CC1	.	.	.	.	.	/
c1ccc2c(CN3CCSCC3)cccc2c1	.	.	.	.	.	/
CCCCCCOc1ccc(/C(C)=N/NC2=NCCN2)cc1[N+](=O)[O-]	.	.	41	.	.	46
COCCN1CC(C(=O)NCc2ncccc2C)CCC1=O (stereo not drawn)	.	.	.	.	.	/
CSCCC(NS(=O)(=O)c1ccc(Cl)cc1)C(=O)OCC(=O)c1c(C)[nH]c2ccccc12 (stereo not drawn)	.	.	41	.	.	.
O=C(Nc1ccc(-c2noc(CCc3ccccc3)n2)cc1)c1cccnc1	.	.	67	.	.	.
COc1ccc(-c2nn3c(-c4ccccc4)nnc3s2)cc1	.	.	.	.	.	/
CCOC(=O)c1c(CSc2ccccc2)oc2ccc(O)cc12	.	.	.	.	.	/
CC(C)OCCCn1c(=N)c(C(N)=S)cc2c(=O)n3ccccc3nc21	.	.	.	.	.	/
CCCN(CC(=O)Nc1ccccc1C)C(=O)c1cc2ccccc2oc1=O	/	.	/	.	.	/
COc1ccc(C(CCN2CCN(c3ccccc3)CC2)c2c(OC)cc(OC)c3c(-c4ccccc4)cc(=O)oc23)cc1 (stereo not drawn)	.	.	.	.	.	/
NNC(=S)NCc1ccc2c(c1)OCO2	.	.	.	.	.	/
Cc1ccc(NC(=O)c2ccc(Nc3c([N+](=O)[O-])cc([N+](=O)[O-])cc3[N+](=O)[O-])cc2)cc1	.	.	46	.	.	.
COc1ccc(CNC(=O)c2ccc(Cn3nc(C)cc3C)o2)cc1	.	.	.	.	.	/
O=C(COc1ccccc1[N+](=O)[O-])Nc1ccc(NC(=O)c2cc3ccccc3o2)cc1	.	.	40	.	.	.
FC(F)(F)c1cccc(N2CCN(c3ccc4nnc(-c5ccccc5)n4n3)CC2)c1	.	.	58	.	.	.
O=c1[nH]c(=O)n(Cc2ccc(Oc3ccccc3)cc2)cc1Br	.	.	.	.	.	/
Cc1cc2c(cc1C)CSC(c1ccccc1O)SC2	.	.	51	.	.	.
CC(=O)n1cc(C(C[N+](=O)[O-])SCCN)c2ccccc21 (stereo not drawn)	76	.	47	.	.	76
COc1ccc(CCC(=O)Nc2cc(Cl)ccc2N2CCN(C)CC2)cc1	/	/	.	/	/	/
CC1(C)CC(=O)C=C(OC(=O)c2ccc(Cl)cc2)C1	.	.	.	.	.	/
O=C(Nc1ccc(N2CCN(C(=O)c3ccco3)CC2)c(Cl)c1)c1cc2ccccc2o1	.	.	42	.	.	63
O=C(CSc1nc2ccc([N+](=O)[O-])cc2[nH]1)c1ccc2ccccc2c1	.	.	44	.	.	.
SMILES	Beta2AR agonist	m5-HT2A agonist	NTR1 ag	Exocytosis inh	ABHD5 PLIN5 PPI	NTR1 ag conf
CC(=NNC(=O)CCC(=O)Nc1ccccc1Cl)c1ccco1	.	.	.	.	.	/
O=C(NC(=S)Nc1cccc(Cl)c1N1CCOCC1)c1cccs1	.	.	43	.	.	.
CC1CCCC(C)N1C(=O)COC(=O)c1ccc[nH]c1=O (stereo not drawn)	.	.	.	.	.	/
Cc1cccc(NC(=O)c2nc[nH]c2C(=O)N[C@H](C)c2ccccc2)c1	.	.	48	.	.	.
CCOC(=O)c1c(CSc2ccc(C)cc2)oc2ccc(O)cc12	.	.	45	.	.	.
CN(C)CCNc1nc(-c2ccco2)c2c(c1C#N)CC(C)(C)OC2	.	.	.	.	.	/
COc1ccc(C(C[N+](=O)[O-])c2c(C)[nH]n(-c3ccccc3)c2=O)cc1 (stereo not drawn)	.	.	42	.	.	.
O=C(N/N=C1\CCSc2ccc(F)cc21)c1cccnc1	.	.	.	.	.	/
C/C=C1\NC(=O)[C@H](CC(N)=O)N(C)C(=O)C([C@@H](C)O)NC(=O)C(CCCc2ccc(OC)cc2)NC(=O)[C@H](C(C)C)NC(=O)/C(=C\C)NC(=O)[C@H](O)[C@@H](C[C@@H](O)CCCCCCC)NC(=O)[C@H](C)NC(=O)CN(C)C(=O)[C@H](CCC(N)=O)NC1=O (stereo partly drawn)	.	.	/	.	.	/
CCOC(=O)c1ccccc1NC(=O)Cc1ccc(S(=O)(=O)N2CCCC2)s1	.	.	.	.	.	/
CCOC(=O)c1ccc(NC(=O)c2nc[nH]c2C(=O)N[C@@H](C)C(=O)OC(C)(C)C)cc1	.	.	43	.	.	.
CCc1ccc(-c2cn(-c3nc(C)cc(C)n3)c(=N)o2)cc1	.	.	46	.	.	.
CCOc1cccc(/C=C/c2ccc3cccc(O)c3n2)c1OC	.	.	79	.	.	.
COc1cc2ccccc2cc1C(=O)N(CCN(C)C)c1nc2c(OC)ccc(OC)c2s1	.	.	42	.	.	.
CCN(CC)CCN(C(=O)c1cc2ccccc2cc1OC)c1nc2ccc(F)cc2s1	.	.	.	.	.	/
Cc1ccc(NC(=O)c2nc[nH]c2C(=O)N[C@H](C)c2ccccc2)cc1	.	.	41	.	.	.
CC(C)c1ccc(C2CC(=O)c3cnc(N4CCc5ccccc5C4)nc3C2)cc1 (stereo not drawn)	.	.	.	.	.	/
O=C1CC(=O)CC(c2ccccc2)C1	.	.	.	.	.	/
Cc1cc(C)c2nc(N(CCCN(C)C)C(=O)c3ccc4c(c3)CCCC4)sc2c1	/	/	.	/	/	/
CCc1ccc2c(c1)C1(C(=O)N2)N2CCCC2C(C(=O)c2ccc3ccccc3c2)C12C(=O)Nc1ccccc12 (stereo not drawn)	.	.	55	.	.	87
CCCC(=O)NC(=S)Nc1cccc(Cl)c1N1CCCC1	.	.	51	.	.	.
CCCCCC(=O)N1C[C@@H](O)[C@H](n2cc(COC(=O)c3ccccc3)nn2)C[C@@H]1c1ccc(OC)cc1	/	.	/	.	.	/
CCOc1cc(C(=O)N(C)CC(=O)Nc2cccc(F)c2)ccc1OCC(=O)N1CCOCC1	.	.	.	.	.	/
COc1ccc(CCC(=O)NCCc2nc3ccccc3[nH]2)cc1	.	.	.	.	.	/
CCN1CCN(c2nc(N)c([N+](=O)[O-])c(Nc3ccc(C)cc3)n2)CC1	.	.	.	.	.	/
CCCCn1c(N)c(-c2nc3ccccc3s2)c2c([N+](=O)[O-])nn(C)c(=O)c21	.	.	61	.	.	.
COc1ccc(/C=C2/SC(=S)N(Cc3ccccc3)C2=O)cc1O	.	.	44	.	.	.
